The panel holds about 83,000 compounds, 20% with a hit somewhere; the sample as a whole holds those more often.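 Compound tested at a single concentration for 48 hours in 96-well plates; a percent growth value below 10 was scored as active.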 Calls of active or inactive are those of the source.
tested on: HOP-62 NSCLC; assay: NCI-60 one-dose screen, 48 h (100 = growth as untreated, 0 = no growth, -100 = all killed); settings: 10 µM unless noted
Protocol: Growth inhibition of the HOP-62 human Non-Small Cell Lung tumor cell line is measured as a screen for anti-cancer activity. Cells are grown in 96 well plates and exposed to the test compound for 48 hours. Compounds are tested at a single concentration, which is 10^-5 M for most compounds. The reported endpoint is percent growth (GI% or GIPRCNT), where numbers from 0 - 100% represent growth inhibition, and numbers from -100% - 0 represent cell death. For example, a value of 40 represents 60% growth inhibition. A value of 0 means no net growth occurred over the course of the experiment. A value of -40 indicates 40% of cells at the beginning of the experiment died by the end of the experiment. A value of -100 means all cells are dead at the end of the experiment.
NCI-60 Human Tumor Cell Lines Screen was performed using the standard one-dose NCI protocol, which is described in more detail at https://dtp.cancer.gov/discovery_development/nci-60/default.htm.
Compounds with GIPRCNT values below 10 were considered active. Activity score was based on GIPRCNT using the following formula: […]
Score is 0 for GIPRCNT values of 100 or above, 50 for GIPRCNT values of 0, and 100 for GIPRCNT values of -100.

Compound | growth
C=C(C)[C@@H]1CC[C@]2(C(=O)NCCNCCNCCN)CC[C@]3(C)[C@H](CC[C@@H]4[C@@]5(C)CCC(=O)C(C)(C)[C@@H]5CC[C@]43C)[C@@H]12 | 43.1% [100 µM] (inactive)
CCCCN(CCCC)CC(O)c1ccc(OCc2ccccc2)c2ccccc12 (stereo not given) | 109% (inactive)
O=C1NC(=O)c2cc([N+](=O)[O-])cc3cccc1c23 | 121% (inactive)
O=C(CCN1CCCCC1)c1ccc(Cl)cc1 | 100% (inactive)
CC(C)C1=NOC(=O)C1=Cc1cn(-c2cccnc2)nc1-c1ccccc1 | 100% (inactive)
O=S(=O)(/N=c1/n(-c2ccccc2)nc2n1CCN2C1=NCCN1)c1ccc(-c2ccccc2)cc1 | 99.1% (inactive)
CCCCNC(=O)NS(=O)(=O)Cc1ccccc1 | 107% (inactive)
Cn1cc(-c2noc(-c3cn(C)c4ncc(F)cc34)n2)c2cc(Br)ccc21 | 67.8% (inactive)
CCOC(=O)C(=Cc1ccccc1[N+](=O)[O-])C(=O)OCC | 27.3% (inactive)
CC(C)C1=NOC(=O)C1=Cc1cn(-c2ccccc2)nc1-c1ccc(Cl)cc1 | 92.4% (inactive)
COc1ccc(NC(=S)NNc2ccc(-c3ccc(OC)c(OC)c3)nn2)cc1 | 97.8% (inactive)
Cc1ccc(-c2cc(O)c(-c3ccc(C)cc3C)cc2O)c(C)c1 | 74% (inactive)
COCCCNc1nc(NC(=O)c2cc(Br)cc(C(F)(F)F)c2)cc(-c2cccnc2)n1 | 91.8% (inactive)
O=C1Nc2ccccc2/C1=C/C(=O)c1ccc(N2CCCCC2)cc1 | 102% (inactive)
O=C(CCNCc1ccccc1)c1ccccc1 | 104% (inactive)
CCCc1cc2cc(-n3nc(C)c4c3CC(C)(C)CC4=O)cc(NC3CCSCC3)c2c(=O)[nH]1 | 45.9% (inactive)
Cc1ccc(-n2nc3n(/c2=N\C(=O)NS(=O)(=O)c2ccc(C)cc2)CCN3C2=NCCN2)cc1 | 93.4% (inactive)
O=C(O)c1cn(C2CC2)c2cc(N3CCN(Cc4c(O)ccc5ccccc45)CC3)c(F)cc2c1=O | -41.1% (active)
COc1ccc(C=C2c3ccccc3-c3ccccc32)cc1 | 55.2% (inactive)
Cc1ccc(Cn2c(O)c(N=NC(=O)c3ccc(S(N)(=O)=O)cc3)c3ccccc32)cc1 | 106% (inactive)

Compound | growth
O=C1/C(=C/c2cccc(OCc3ccccc3)c2)Oc2cc(OCCN3CCCCC3)ccc21 | 89.4% (inactive)
C1=C[C@H]2O[C@@H]1c1ccc3[nH]ccc3c12 | 96.6% (inactive)
CC(=O)n1cc(C=O)c2ccccc21 | 103% (inactive)
Cn1cc(-c2nnc(-c3cn(C)c4ncc(Br)cc34)s2)c2cc(Br)ccc21 | 93.1% (inactive)
NC1=NC(=O)NC1(c1ccccc1)c1ccccc1 | 95.6% (inactive)
C=C(C)[C@@H]1CC[C@]2(C)[C@H](CC[C@@H]3[C@@H]([C@@](C)(O)CCC=C(C)C)CC[C@]32C)[C@@]1(C)CCC(=O)N1CCN(C)CC1 | -93% [100 µM] (active)
CCOC(=O)C(C(C)=O)c1nc2sc3cc(Cl)c(Cl)cc3n2c(=O)c1C#N (stereo not given) | 109% (inactive)
CCNC(=O)N1CCc2c(Cl)c3c(c(OC)c2[C@@H]1[C@H]1OCc2c1ccc(OC)c2OC)OCCO3 | 35.3% (inactive)
COc1ccc(NCc2cn(-c3ccc(C(=O)O)cc3)nc2-c2ccc(C(=O)O)cc2)cc1C(F)(F)F | 96.6% (inactive)
COc1cc2c(cc1OCCCN1CCN(CCCOc3cc4c(cc3OC)C(=O)N3C[C@H](F)C[C@H]3C=N4)CC1)N=C[C@@H]1C[C@@H](F)CN1C2=O | 27.6% (inactive)
CCN(CC)CCCNCc1cc(-c2ccccc2)nc2ccccc12 | 44.2% (inactive)
CCN(CC)CCCCCCNc1cccc2cc(Br)cnc12 | 118% (inactive)
C=C(C)[C@@H]1CC[C@]2(C(=O)NCCCCCCN(CCCN)CCCN)CC[C@]3(C)[C@H](CC[C@@H]4[C@@]5(C)CC[C@H](OCCCN)C(C)(C)[C@@H]5CC[C@]43C)[C@@H]12 | 93.2% [100 µM] (inactive)
CC(=O)OC[C@]12CC[C@@H]([C@@H](C)C(N)=O)[C@@H]1[C@H]1CC[C@@H]3[C@@]4(C)CC[C@H](OC(C)=O)C(C)(C)[C@@H]4CC[C@@]3(C)[C@]1(C)CC2 | -73% [100 µM] (active)
Brc1ccc2c(c1)CN(C1CCCCC1)CO2 | 100% (inactive)
CN(C)c1cc(NN=C(c2ccc(O)cc2)c2ccc(O)cc2)c([N+](=O)[O-])cc1[N+](=O)[O-] | 58% (inactive)
C[C@H]1[C@H](C)CC[C@]2(C(=O)O)CC[C@]3(C)C(=CC[C@@H]4[C@@]5(C)C/C(=C/c6cccnc6)[C@H](O)C(C)(C)[C@@H]5CC[C@]43C)[C@H]12 | -29.1% [100 µM] (active)
Cc1nc(Cl)cc(N(c2cc(Cl)nc(C)n2)c2ncc(C(=O)Nc3c(C)cccc3Cl)s2)n1 | 39.4% (inactive)
Cn1cc(-c2nnc(-c3cn(C)c4ncccc34)o2)c2ccccc21 | 32.6% (inactive)
O=C(Nc1ccc(Oc2ccc(F)cc2)c(Cl)c1)c1cnccn1 | 56.2% (inactive)

From PubChem BioAssay (NCI)
